The source of these data is PubChem BioAssay (EPA / NIEHS).

Calls of active or inactive are those of the source. Rule for the calls: active = hit-call score of the fitted dose curve at least 0.9, where 1 is the maximum; inactive = score below 0.9.

A short description of test [1]: BSK_KF3CT_SRB: Viability Assessment in the BioMAP Diversity Plus: KF3CT Assay (AID 2283069).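 Note: total protein by sulforhodamine B staining as a cytotoxicity measure; read 24 h after compound addition; fitted for both signal gain and loss against DMSO baseline.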 As to conditions: primary human keratinocytes with fibroblasts. In outline:
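Keratinocytes co-cultured with foreskin fibroblasts (human primary); chemical added, 24 h; fix 10% TCA, stain 0.1% SRB, A560. Bidirectional fit vs DMSO.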

Read-out in test [2]: Interleukin-1 alpha (IL1a), IL1A (gene 3552)
Description: BSK_KF3CT_IL1a: BioMAP Diversity Plus: KF3CT Assay for Interleukin-1 alpha (IL1a) Biomarker Activity (AID 2283070). As to conditions: primary human keratinocytes with fibroblasts; actives raise or lower the signal. In a few lines:
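Chemicals were dosed onto co-cultured human keratinocytes and foreskin fibroblasts, IL-1a was quantified by ELISA at 24 h, and activity was fitted in both directions relative to DMSO controls.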

Read-out in test [3]: TIMP metallopeptidase inhibitor 2 (TIMP2), TIMP2 (gene 7077)
The test is described as follows: BSK_KF3CT_TIMP2: BioMAP Diversity Plus: KF3CT Assay for TIMP metallopeptidase inhibitor 2 (TIMP2) Biomarker Activity (AID 2283071). As to conditions: primary human keratinocytes with fibroblasts; actives raise or lower the signal. In a few lines: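 Human primary keratinocyte/foreskin fibroblast co-culture dosed with chemical and sampled at 24 h. TIMP-2 levels quantified by ELISA; bidirectional fitting against DMSO negative control as baseline.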

Read-out in test [4]: Transforming growth factor beta 1 (TGFb1), TGFB1 (gene 7040)
Description: BSK_KF3CT_TGFb1: BioMAP Diversity Plus: KF3CT Assay for Transforming growth factor beta 1 (TGFb1) Biomarker Activity (AID 2283072). As to conditions: primary human keratinocytes with fibroblasts; actives raise or lower the signal. In outline:
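Human keratinocyte plus foreskin fibroblast primary co-culture, dosed with chemical for 24 h. TGF-b1 quantified by ELISA. Activity fitted bidirectionally against DMSO negative control as baseline.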

Read-out in test [5]: Matrix Metallopeptidase 9 (MMP9), MMP9 (gene 4318)
The test is described as follows: BSK_KF3CT_MMP9: BioMAP Diversity Plus: KF3CT Assay for Matrix Metallopeptidase 9 (MMP9) Biomarker Activity (AID 2283074). As to conditions: primary human keratinocytes with fibroblasts; actives raise or lower the signal. In outline:
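Human keratinocyte/foreskin fibroblast co-culture; compound added; 24 h; MMP-9 by ELISA; bidirectional fit vs DMSO baseline.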

Read-out in test [6]: urokinase plasminogen activator (uPA), PLAU (gene 5328)
The test is described as follows: BSK_KF3CT_uPA: BioMAP Diversity Plus: KF3CT Assay for urokinase plasminogen activator (uPA) Biomarker Activity (AID 2283075). As to conditions: primary human keratinocytes with fibroblasts; actives raise or lower the signal. In outline:
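ELISA readout of uPA, analyzed for signal gain or loss relative to DMSO, from a human primary keratinocyte–foreskin fibroblast co-culture measured 24 h after chemical treatment.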

Read-out in a further test: CD40, CD40 (gene 958)
Description: BSK_LPS_CD40: BioMAP Diversity Plus: LPS Assay for CD40 Biomarker Activity (AID 2283076). As to conditions: primary human HUVEC with PBMC; actives raise or lower the signal. In a few lines: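 In the LPS system of human endothelial cells with peripheral blood mononuclear cells, CD40 levels were read by ELISA 24 h post-treatment. Signal changes in either direction were fitted against the DMSO baseline, with parallel SRB protein staining.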

Read-out in test [7]: E-selectin (Homo sapiens) (UniProt P16581)
Description: BSK_LPS_Eselectin: BioMAP Diversity Plus: LPS Assay for Eselectin Biomarker Activity (AID 2283077). As to conditions: primary human HUVEC with PBMC; actives raise or lower the signal. In a few lines: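 E-selectin ELISA on LPS-stimulated endothelial cell/PBMC co-cultures, read 24 h post-treatment; gains and losses fitted against DMSO. Parallel SRB staining (0.1% SRB after 10% TCA fixation, 560 nm) flags overt cytotoxicity.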

Read-out in test [8]: C-C motif chemokine 2 (Homo sapiens) (UniProt P13500)
The test is described as follows: BSK_KF3CT_MCP1: BioMAP Diversity Plus: KF3CT Assay for Monocyte Chemoattractant Protein 1 (MCP1/CCL2) Biomarker Activity (AID 2283073). As to conditions: primary human keratinocytes with fibroblasts; actives raise or lower the signal. In outline:
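ELISA read-out of MCP-1, 24 h post-dose, in primary human skin keratinocytes co-cultured with fibroblasts. Parallel SRB staining monitors cytotoxicity; changes fitted both directions relative to DMSO.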

Read-out in test [9]: Interleukin-8 (IL8), CXCL8 (gene 3576)
Description: BSK_LPS_IL8: BioMAP Diversity Plus: LPS Assay for Interleukin-8 (IL8) Biomarker Activity (AID 2283078). As to conditions: primary human HUVEC with PBMC; actives raise or lower the signal. In a few lines:
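ELISA read-out of IL-8 after 24 h chemical treatment of LPS-activated endothelial/PBMC human primary co-cultures. Changes either up or down relative to DMSO; overt cytotoxicity checked by sulforhodamine B staining in parallel wells.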

Sequence of E-selectin (Homo sapiens) (P16581 whole entry, looked up): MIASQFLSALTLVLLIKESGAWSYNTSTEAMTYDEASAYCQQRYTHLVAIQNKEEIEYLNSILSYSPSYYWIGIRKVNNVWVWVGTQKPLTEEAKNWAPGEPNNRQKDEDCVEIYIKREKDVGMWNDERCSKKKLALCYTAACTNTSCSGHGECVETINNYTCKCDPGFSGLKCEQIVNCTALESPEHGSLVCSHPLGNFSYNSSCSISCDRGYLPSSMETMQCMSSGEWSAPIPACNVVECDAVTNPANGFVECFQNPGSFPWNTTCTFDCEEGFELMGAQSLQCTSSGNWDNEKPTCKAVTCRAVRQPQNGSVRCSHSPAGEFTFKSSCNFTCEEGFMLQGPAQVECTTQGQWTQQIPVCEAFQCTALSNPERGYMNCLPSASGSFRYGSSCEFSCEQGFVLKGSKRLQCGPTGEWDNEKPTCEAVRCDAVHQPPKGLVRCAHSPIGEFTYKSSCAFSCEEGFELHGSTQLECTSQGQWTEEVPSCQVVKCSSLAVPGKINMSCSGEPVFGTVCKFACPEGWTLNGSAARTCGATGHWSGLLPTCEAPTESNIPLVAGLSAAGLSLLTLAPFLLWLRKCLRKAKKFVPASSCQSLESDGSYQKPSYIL

`COc1c(Cl)ccc(Cl)c1C(=O)O`: the outcome in test [1], in test [2], in test [3], in test [4], in [5] and in [6] was inactive. In addition, the outcome with CD40, CD40 (gene 958) was “inactive”; in test [7], “inactive”.
For `CCOC(=O)COc1cc(-n2ncc(C(F)(F)F)c(C)c2=O)c(F)cc1Cl`, the outcome in test [1] is “inactive”; in test [2], “inactive”; in [3], “inactive”; in test [4], “inactive”; in test [8], “inactive”; with CD40, CD40 (gene 958) it was “inactive”. For the same compound, the result in test [7] and in [9] was inactive.
Take `O=C(c1ccccc1)C1CCCCC1`: the outcome in test [1] is “inactive”; in test [2], “inactive”; in test [3], “inactive”; in test [4], “inactive”; in test [8], “inactive”; with CD40, CD40 (gene 958), “inactive”. Further, in test [7], the result was inactive.
With `CN(C)C(=O)Nc1ccc(Cl)c(Cl)c1`, the outcome is “inactive” in test [1]; “inactive” in test [2]; “inactive” in test [3]; “inactive” in test [4]; “inactive” in test [8]; “inactive” with CD40, CD40 (gene 958). Also, in [7], the result was inactive.
What is called AC50 is the midpoint of the concentration-response curve, whichever way the signal moves. Consider `CCN(Cc1c(F)cccc1Cl)c1c([N+](=O)[O-])cc(C(F)(F)F)cc1[N+](=O)[O-]`, for which the outcome in [1], in test [3], in test [4], in test [8] and in test [7] was inactive. The AC50 was 8.48 µM (active) in test [2] and 9.02 µM (active) with CD40, CD40 (gene 958).
In the case of `COC(=O)CSc1cc(N=c2sc(=O)n3n2CCCC3)c(F)cc1Cl`, the outcome is “inactive” in test [1]; “inactive” in [2]; “inactive” in [3]; “inactive” in test [8]; “inactive” with CD40, CD40 (gene 958); “inactive” in [7].
For the compound `CCCCCOC(=O)COc1cc(N2C(=O)C3=C(CCCC3)C2=O)c(F)cc1Cl`, the outcome in test [1], in test [2], in [4], in test [8] and in test [7] was inactive. In addition, the AC50 in test [3] is 13.4 µM (active); with CD40, CD40 (gene 958), 16 µM (active).
`CCCOC(=O)c1ccc(C(=O)OCCC)nc1`: the outcome in [1] is “inactive”; in test [2], “inactive”; in [3] it was “inactive”; in test [4] it was “inactive”; in test [8] it was “inactive”; with CD40, CD40 (gene 958), “inactive”. Further, the outcome in test [7] was inactive.
In the case of `CCN(CC)C(=O)c1cccc(C)c1`, the outcome in [1] is “inactive”; in test [2] it was “inactive”; in [3], “inactive”; in test [4] it was “inactive”; in test [8] it was “inactive”; with CD40, CD40 (gene 958) it was “inactive”. In test [7], the outcome was inactive.
Turning to `O=C(c1ccc(O)cc1O)c1ccc(O)cc1O`, the outcome is “inactive” in [1]; “inactive” in [2]; “inactive” in [3]; “inactive” in test [4]; “inactive” in test [8]; “inactive” with CD40, CD40 (gene 958). In [7], the result was inactive.
On to `C[C@]12C[C@H](O)[C@H]3[C@@H](CCC4=CC(=O)CC[C@@]43C)[C@@H]1CC[C@@H]2C(=O)CO`, for which the outcome in [1] was “inactive”; in test [3], “inactive”; in test [4], “inactive”; in test [8], “inactive”; in test [5], “inactive”; with CD40, CD40 (gene 958), “inactive”. In [7], the outcome was inactive.
As for `CCOC(=O)NCCOc1ccc(Oc2ccccc2)cc1`, the result in [1], in test [2], in [3], in test [4], in test [7] and in test [9] was inactive. In addition, the half-maximal activity concentration (AC50) in test [8] is 4.43 µM (active); with CD40, CD40 (gene 958) it was 8.9 µM (active).
In the case of `CC(C)(c1ccc(O)cc1)c1ccc(O)cc1`, the outcome in [1] was “inactive”; in test [2] it was “inactive”; in test [3], “inactive”; in test [4], “inactive”; in [8] it was “inactive”; with CD40, CD40 (gene 958), “inactive”. In test [7], the outcome was inactive.
For the compound `CCOC(=O)c1ccc(O)cc1`, the outcome in [1] was “inactive”; in test [2] it was “inactive”; in test [3], “inactive”; in test [4] it was “inactive”; in test [8] it was “inactive”; in the test with CD40, CD40 (gene 958), “inactive”. Besides, in [7], the result was inactive.
In the case of `COC(=O)c1ccc(CNS(C)(=O)=O)cc1S(=O)(=O)NC(=O)Nc1nc(OC)cc(OC)n1`, the outcome in test [1] is “inactive”; in test [2], “inactive”; in [3], “inactive”; in [4] it was “inactive”; in test [8] it was “inactive”; in the test with CD40, CD40 (gene 958) it was “inactive”. In addition, the outcome in test [7] was inactive.
In the case of `COC(=O)c1ccccc1S(=O)(=O)NC(=O)Nc1nc(OC(F)F)cc(OC(F)F)n1`, the outcome is “inactive” in [1]; “inactive” in test [2]; “inactive” in test [3]; “inactive” in test [4]; “inactive” in [8]; “inactive” with CD40, CD40 (gene 958). Moreover, in test [7], the outcome was inactive.
For the compound `CC(=O)S[C@@H]1CC2=CC(=O)CC[C@]2(C)[C@H]2CC[C@@]3(C)[C@@H](CC[C@@]34CCC(=O)O4)[C@H]12`, the result in test [1], in test [3], in test [4] and in test [8] was inactive. Further, the AC50 in test [2] was 30.7 µM (active); in the test with CD40, CD40 (gene 958), 25 µM (active); in test [7], 22.5 µM (active).
